Wee1 stabilizer – Wee1 degradation inhibitors, primary screen, cell-based, HeLa, Wee1K328M-luciferase, luminescence | actives 1.2% (n = 220,000) | Wee1-like protein kinase (Homo sapiens), P30291 | HeLa Luc-Wee1K328M stability; 100% = proteasome inhibitor MG132 effect | AID 1321, 2008 | reporter increase, % at 5 µM;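 active = activation above the mean of all tested compounds plus 3 SD, set per screening run, cut at about 8.8% in these data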;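 also: cells exposed to compound for 20 h before luminescence read; 0% = DMSO alone and 100% = MG132 at 30 µM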
Target sequence (P30291 whole entry K328M): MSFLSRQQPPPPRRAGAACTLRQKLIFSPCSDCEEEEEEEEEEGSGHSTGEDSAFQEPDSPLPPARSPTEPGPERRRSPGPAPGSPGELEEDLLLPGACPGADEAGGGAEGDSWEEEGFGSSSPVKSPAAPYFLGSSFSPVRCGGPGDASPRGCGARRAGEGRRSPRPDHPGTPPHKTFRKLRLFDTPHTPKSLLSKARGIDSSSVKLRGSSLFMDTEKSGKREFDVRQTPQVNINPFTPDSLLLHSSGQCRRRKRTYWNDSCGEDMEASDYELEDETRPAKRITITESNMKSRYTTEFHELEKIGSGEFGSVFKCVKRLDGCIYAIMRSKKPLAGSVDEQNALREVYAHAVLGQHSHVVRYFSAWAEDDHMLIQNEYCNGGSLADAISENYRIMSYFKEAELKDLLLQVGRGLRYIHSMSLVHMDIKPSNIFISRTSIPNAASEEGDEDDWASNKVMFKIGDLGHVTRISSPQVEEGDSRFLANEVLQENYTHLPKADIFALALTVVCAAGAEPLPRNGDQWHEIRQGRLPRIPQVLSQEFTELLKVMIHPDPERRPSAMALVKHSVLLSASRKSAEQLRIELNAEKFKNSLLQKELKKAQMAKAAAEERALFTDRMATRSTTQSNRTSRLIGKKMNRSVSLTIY
KLF5 inh – KLF5 expression inhibitors, primary screen, DLD-1 cells, luminescence; DLD-1 KLF5 promoter-luciferase reporter; inhibition, % at 5 µM; actives 0.23% (n = 290,000); AID 1700, 2009;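 active = inhibition above a per-plate limit of that plate's mean compound inhibition plus 3 SD, cut at about 60% in these data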;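 also: 0% = DMSO wells and 100% = LY294002 at 200 µM; higher means less KLF5 promoter-driven luciferase light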
Platelet DG rel – inhibitors of platelet dense granule secretion, primary screen, cell-based, MLPCN, human platelets | inhibition, %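 (compounds screened at 7.5 µM in platelet-rich plasma)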 | human platelet-rich plasma, SFLLRN dense granule ATP release, luminescence | actives 0.22% (n = 300,000) | AID 1663, 2009;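 active = mean replicate score, as percent of positive control, at or above 50; inconclusive = mean below 50 but at least one replicate at or above 50; inactive = mean and every replicate below 50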
aSyn 5UTR inh – MLPCN primary screen, SNCA 5' untranslated region. alpha-synuclein 5'UTR reporter, inhibitor activity. inhibition, % (tested at 7.5 µM). actives 0.82% (n = 300,000); in the data active = inhibition above about 60%; inconclusive = no clear call, values can overlap the other calls;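 also: H4 neuroglioblastoma cells stably carrying SNCA 5'UTR luciferase fusion; 0% = DMSO wells and 100% = positive control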
HIF activator – HIF pathway transcriptional activators, primary screen, cell-based, U2OS HRE-luciferase, luminescence. U2OS HRE-luciferase reporter; normalized: DMSO 0%, desferrioxamine 100%. activation, % at 7.5 µM (by protocol). AID 1910, 2009. actives 0.32% (n = 300,000);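 active = mean activation of at least 10% of the iron chelator positive control signal, with at least half of replicates also reaching 10%; inconclusive = mean and replicate majority disagree about reaching 10%; inactive = mean and most replicates under 10%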
* marks the source's active call; other numbers are inactive results; ? = inconclusive; nt = no result given; ! = not confirmed by another sample. The list is not random: actives were taken first. Their share in the collection is about 2.1%.

SMILES	Wee1 stabilizer	KLF5 inh	Platelet DG rel	aSyn 5UTR inh	HIF activator
CCC(C)(C)NC(=O)C1CCN(c2nc(OC)nc(OC)n2)CC1	-3.0	7.6	2.0	15.6	-0.5
CC(NC(=O)Cn1ncc(Cl)c(Cl)c1=O)C12CC3CC(CC(C3)C1)C2 (centres undefined)	-4.5	-6.2	4.8	88.0*	-5.7
COc1ccc(/C=N/Nc2ncnc(Cl)c2N)cc1OC	0.7	-35.9	21.0	-38.8	0.6
COc1ccc(C(c2sc3nc(C)nn3c2O)N2CCCCC2)cc1 (centres undefined)	-1.3	2.4	58.9*	0.6	0.0
CC(C)OC(=O)c1ccc(NC(=O)C2C3CC4OC(=O)C2C4C3)cc1 (centres undefined)	9.8*	-129.6	nt	nt	nt
COc1ccc(/C=N/Nc2ccccn2)cc1O	-2.3	-57.6	80.1*	-144.9	3.8
CC(C)(C)c1ccc(OCC(=O)N/N=C/c2cc(Br)ccc2OC(=O)c2ccco2)cc1	1.2	-10.0	9.5	82.9*	0.1
Cc1ccc(-c2nc(C#N)c(N3CCCCC3)o2)cc1	9.7*	-57.8	-21.3	-40.6	1.0
Cc1ccc(-n2c(C)cc(C(=O)OCC(=O)N(C)C3CCS(=O)(=O)C3)c2C)cc1 (centres undefined)	-3.2	-128.3	2.9	-10.1	1.0
O=C(O)c1ccc(-c2nc(-c3ccc(Cl)cc3)cs2)cc1	7.7	-217.5	3.1	-173.4	1.5
Cn1c(=O)c2c(nc(Sc3ncnn3CC(=O)NC(C)(C)C)n2C)n(C)c1=O	10.2*	-12.0	4.7	11.9	0.1
CC(=O)N1c2ccc(S(=O)(=O)N3CCC(C(=O)NC(C)c4ccccc4)CC3)cc2CC1C (centres undefined)	nt	7.0	-15.1	18.3	-0.3
CC12CC(NC(=O)N1c1cccc(C(=O)NCc3ccccc3)c1)c1ccccc1O2 (centres undefined)	-0.4	10.0	3.8	-9.6	0.1
CCC1(c2ccccc2)NC(=O)N(CC(=O)Nc2ccc(OC)nc2)C1=O (centres undefined)	nt	-8.0	-7.2	-3.1	0.0
Cc1oc(=O)c(NC(=O)c2ccccc2)cc1C(N)=O	-3.4	-18.2	4.3	1.1	0.0
Nc1ccccc1NC(=O)c1ccccc1	0.0	14.2	0.0	-154.1	24.6*
O=C(Cc1ccc([N+](=O)[O-])cc1)N/N=C/c1ccc([N+](=O)[O-])o1	-0.9	-26.3	-13.5	88.7*	0.6
CCc1ccc2oc(-c3cc(N)ccc3O)nc2c1	9.5*	-20.1	25.7	-36.6	1.0
COc1cc2c(cc1OC)-c1cc(NC3CCCCCCC3)nc(=O)n1CC2	0.6	-21.6	135.4*	70.0*	-0.4
CCNC(=O)COC(=O)/C=C/c1cccc(F)c1	-3.4	0.5	1.8	-52.2	-1.2
Cc1ccc(NC(=O)COC(=O)[C@H](C)NC(N)=O)c(C)c1	-3.8	-11.3	19.3	-0.9	-0.5
COCc1cc(C)nc2sc(C(=O)NN)c(-n3cccc3)c12	-2.3	-32.5	1.9	71.4*	-0.7
CCOC(=O)c1c(CSC(=N)N)n(-c2ccc(C)cc2)c2cc(Br)c(OC(C)=O)cc12	9.4*	-33.5	6.4	54.7	0.6
Cc1ccc2nc(-c3cc(N)cc(N)c3)oc2c1	0.1	-7.4	24.3	62.5*	-2.7
COc1cccc(NC(=S)NC(=O)c2cccnc2)c1	nt	-24.0	-7.0	-26.5	1.3
SMILES	Wee1 stabilizer	KLF5 inh	Platelet DG rel	aSyn 5UTR inh	HIF activator
CN(Cc1ccccc1)c1nc(-c2cccc([N+](=O)[O-])c2)nc2ccccc12	10.7*	-5.7	-9.8	-18.6	-0.2
CCOc1ccc(C(=O)N(CN2CCCC2=O)c2ccccc2)cc1	13.0*	-6.0	3.5	-34.4	1.3
Cc1nc2ccc([N+](=O)[O-])cc2c(=O)n1Cc1ccccc1Br	nt	-24.3	7.7	8.1	-1.7
Cc1ccc2nc(NC(=O)Cc3cccs3)sc2c1	5.1	-108.8	-7.9	-165.9	2.1
C=C(C)c1cccc(C(C)(C)NC(=O)NNC(=O)c2ccccc2O)c1	nt	5.6	-11.0	11.3	-0.2
N#Cc1cc(S(=O)(=O)c2ccc(Cl)cc2)c(N)[nH]c1=O	10.6*	5.7	5.0	-13.3	-0.3
O=C(O)c1cccc(N2C(=O)/C(=C/c3ccc(SCc4ccc(Cl)cc4)o3)SC2=S)c1	12.2*	-2.7	nt	nt	nt
CN1CCN(C(=O)c2cc(=O)c3cc(Cl)cc(Cl)c3o2)CC1	nt	-0.7	2.9	7.4	-0.7
COc1ccc(CCN(C)C(=O)Cn2c(=O)oc3ccccc32)cc1OC	nt	-7.4	-7.4	19.5	0.1
CCOC(=O)C1(Cc2cccc(OC)c2)CCN(C/C=C/c2ccc(OC)cc2)CC1	-2.5	-4.0	-0.8	-12.2	-0.2
C[C@H]1CC[C@@]2(O[C@H](CCO)C[C@@H](O)[C@@H]2O)O1	9.4*	-5.7	4.8	11.0	-0.2
COCCN1C(=O)c2oc3cc(C)c(C)cc3c(=O)c2C1c1ccc(O)cc1 (centres undefined)	9.1*	-30.1	-3.7	-16.5	-0.9
O=C(c1ccc(Cl)c(S(=O)(=O)N2CCCCCC2)c1)N1CCN(c2ccccc2O)CC1	-2.0	-34.5	-3.3	3.2	0.2
Cc1cnc(NC(=O)c2sc3ccccc3c2Cl)s1	5.0	-89.0	7.9	?	-1.3
Cc1oc(-c2cccc(Cl)c2)nc1CN1CCC(C(=O)NCCCN2CC(C)CC(C)C2)CC1 (centres undefined)	nt	-26.7	-3.0	4.3	0.1
N#Cc1c(NC(=O)c2ccccc2)sc2c1CCC2	10.7*	-147.7	6.6	-287.9	4.0
COc1cccc(/C=N/Nc2ncnc(Cl)c2N)c1O	1.1	-29.6	0.2	88.9*	-1.7
O=C1ON=C(c2ccccc2)/C1=C/c1ccccc1	nt	-13.5	1.4	0.7	1.6
CCc1ccc(-c2nnn(CCC(=O)OC)n2)cc1	0.6	-6.2	1.2	77.1*	-1.4
COC(=O)/C=C/c1ccccc1S(=O)(=O)N(Cc1ccccc1)Cc1ccco1	nt	nt	10.2	89.4*	-0.2
Cc1cc(NC(=O)NC(=O)c2ccccc2)no1	nt	-136.2	6.5	-119.9	1.0
CCOC(=O)c1c(CSC(=N)N)n(C)c2cc(Br)c(OC(C)=O)cc12	0.9	-13.7	21.3	0.9	2.1
CCN(CC)CCNc1nc2c(c(=O)[nH]c(=O)n2C)n1CC(O)COc1ccc(Cl)cc1Cl (centres undefined)	1.0	-38.7	-13.4	3.3	-0.2
CSc1ccc(C2C(C(=O)c3ccco3)=C(O)C(=O)N2c2nnc(SC)s2)cc1 (centres undefined)	nt	-63.9	-6.0	-62.0	nt
NC(=S)NC1CC2CC1C1C=CCC21 (centres undefined)	9.5*	-21.1	3.3	-4.4	-0.1
CC(C)c1ccc(-c2nc3ccccc3s2)cc1	-4.4	36.9	41.0	98.5*	-3.8
